Assay results from PubChem BioAssay AID504725 (Broad Institute, 2011).
Measured potencies and affinities stand elsewhere. Calls of active or inactive are those of the source. The rule behind the calls is not given here.

Biological target: KSHV LANA C-terminal domain (residues 932-1162) binding to LBS DNA (UniProt O40947)
Assay: KSHV LANA DNA-binding disruption – biochemical, fluorescence polarization, cherry-picked samples, dose response (AID 504725)
Details: MBP-C-LANA / FAM-LBS DNA fluorescence polarization, percent change from plate compound-well median; series mostly up to 35 µM; activity change, negative = inhibition: at the top concentration

SMILES | activity change, negative = inhibition
COc1cc(C(=O)O)cc(NC(=O)c2ccco2)c1OC | -2.4% (inactive)
O=C(N/N=C\c1ccc([N+](=O)[O-])o1)c1cncc(Br)c1 | -0.045% (inactive)
COc1ccc(CNC(=O)C2CCC(CNC(=O)[C@@H]3Cc4ccccc4CN3)CC2)cc1 (stereo partly drawn) | 1.95% (inactive)
Brc1ccc(-c2noc(COc3ccc4c(c3)CCC4)n2)o1 | -1.67% (inactive)
Cc1ccc(-c2nnn(CC(=O)NC3CCN(Cc4ccccc4)CC3)n2)cc1 | -2.48% (inactive)
NC(=S)N/N=C/c1cn(CCC(=O)O)nc1-c1cccc(Br)c1 | 2.56% (inactive)
Cc1ccc(NC(=O)CN(C)C(=O)c2nn(C)c(=O)c3ccccc23)cc1 | 5.21% (inactive)
CCOC(=O)[C@H]1[C@H]2COc3cc(OC)ccc3[C@@H]2N2C(=O)CN(Cc3ccc(OC)cc3)C(=O)[C@@]12C | -1.58% (inactive)
O=C1C=C(c2ccoc2)N2CCC[C@H]2C1 | -8.87% (inactive)
C=CCNC(=O)c1cn(CC)c2cc(N3CCN(C(=O)c4ccco4)CC3)c(F)cc2c1=O | 4.41% (inactive)
Cc1sc2nnn(CC(=O)N3CCN(C(=O)c4ccco4)CC3)c(=O)c2c1C | -1.77% (inactive)
CC(Sc1nc2ccccc2s1)C(=O)Nc1nnc(C(C)C)s1 (stereo not drawn) | -11.3% (inactive)
CN1CCN(CCCNC(=O)c2cc3c(-c4ccc(Cl)cc4)nn(C)c3s2)CC1 | 4.84% (inactive)
COc1ccc(-c2cc(C(=O)N(C)CCc3ccc(OC)c(OC)c3)c3ccccc3n2)cc1 | 0.133% (inactive)
COc1ccc(Cn2nnc3c(=O)[nH]c(C4CCCN(C(=O)c5ccccc5)C4)nc32)cc1 (stereo not drawn) | -4.65% (inactive)
Nc1c(-c2ccccn2)cnn1-c1nc(-c2ccc(F)cc2)cs1 | 1.14% (inactive)
Fc1ccc(-c2cc(C(F)(F)F)nc(-n3cc(Cl)cn3)n2)cc1 | -2.03% (inactive)
CCOc1ccccc1N1CCN(C(=O)c2ccc3nc(N)sc3c2)CC1 | 1.38% (inactive)
CC(C)C(=O)N1CCN(c2ccccc2NC(=S)NC(=O)c2ccco2)CC1 | -4.33% (inactive)

SMILES | activity change, negative = inhibition
O=C(NC1(O)C(=O)c2ccccc2C1=O)c1c(Cl)cccc1Cl | -13.2% (inactive)
Cc1ccccc1NC(=S)NC(C)CCc1ccccc1 (stereo not drawn) | -0.385% (inactive)
CC(/C=C1\SC(=S)N(CCCC(=O)Nc2ccc(C(=O)O)cc2)C1=O)=C\c1ccccc1 | 0.1% (inactive)
O=C(N/N=C/c1ccc(N2CCOCC2)cc1)c1ccccn1 | 3.58% (inactive)
COc1ccc(/C=C/c2cc(C(F)(F)F)[nH]c(=O)n2)cc1OC | 1.17% (inactive)
COc1cccc(C2CC(=O)Nc3cc4c(cc32)CCC4)c1 (stereo not drawn) | -1.11% (inactive)
O=C(CN1CC[C@@]2(O)CCCC[C@H]2[C@@H]1c1ccc(F)cc1)NCc1ccco1 | -1.3% (inactive)
CCCCn1nc(CC(=O)O)c2ccccc2c1=O | 2.31% (inactive)
C/C(=N\Nc1nc2c(s1)CCCC2)c1ccc(Cl)cc1 | 3.37% (inactive)
O=c1c2c(nc3cc(-c4ccc(F)cc4)[nH]n13)CCC2 | 3.74% (inactive)
CC(C)=C1C2C=CC1C(C(=O)Nc1cc(C)ccc1C)C2C(=O)O (stereo not drawn) | -0.451% (inactive)
O=C(Nc1ccc(Br)cn1)c1cccc2ccccc12 | 3.91% (inactive)
Cc1ccc(NS(=O)(=O)c2ccc(C(=O)NCCCN3CCCC3=O)cc2)cc1 | 2.81% (inactive)
Cc1cc(NC(=O)CCC(=O)N(CCC(C)C)C(C(=O)NC2CCCC2)c2cccnc2)no1 (stereo not drawn) | -2.56% (inactive)
Nc1ccccc1C(=O)N1O[C@@H]2C=C[C@H]1CC2 | -2.64% (inactive)
CC(C)[C@H](NC(=O)c1ccccc1F)C(=O)NC1CCCCCCC1 | 1.06% (inactive)
Cc1noc(C)c1-c1nc(CSc2ccccc2)no1 | -2.84% (inactive)
CCOc1ccc(Nc2ccc(N)c(S(=O)(=O)O)c2)cc1 | -15.9% (inactive)
Cn1c2ccccc2c2cnn(CC(=O)Nc3cccc(F)c3)c(=O)c21 | -5.89% (inactive)
